# SARS PLP yeast: SARS-CoV PLP inhibition in yeast | AID 485353 | hit rate 0.19% among 330,000 | Potency, µM (top dose mostly 32.9 µM), for inactives: at the top dose activity, positive = growth rescue, usual class: activators | S. cerevisiae expressing SARS-CoV PLpro, growth rescue; calls by dose curve; note: 0% is about no effect; nearly all actives have a fitted effect of over 55% in size
# Pf growth 48h: inhibits P. falciparum growth in the first generation, 48 h; P. falciparum luciferase growth in erythrocytes, 48 h; Potency, µM (series often up to 28.7 µM), inactives show at the top dose activity change, negative = inhibition, most hits filed as inhibitors; hit rate 5.9% among 310,000; AID 504832; note: % is set by controls: 0 for no effect and ±100 for the full control effect
#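 Luciferase-expressing P. falciparum in infected erythrocytes (2% hematocrit, 0.1% parasitemia final) in RPMI 1640/0.5% Albumax were exposed to compound for 48 hours at 37 C, 5% CO2; growth read as luminescence.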
# Pf growth 96h: P. falciparum growth inhibition at 96 hour, primary screen for plastid delayed-death inhibitors; P. falciparum luciferase reporter growth, 96 h; Potency, µM (top dose mostly 28.7 µM), for the others: at the top dose activity change, negative = inhibition, actives largely listed as inhibitors; hit rate 6.9% among 320,000; note: % is set by controls: 0 for no effect and ±100 for the full control effect
#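 Infected RBCs, 2% Hct / 0.05% parasitemia final; luciferase-reporter P. falciparum; cpd 96 h, 37 C, 5% CO2; luciferase detection reagent; luminescence.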
# NS1 function inh: inhibitors of influenza NS1 protein function | AID 2326 | Potency, µM (highest dose often 46.1 µM), without a hit: at the top dose activity, positive = more growth | hit rate 0.4% among 270,000; calls by dose curve; note: actives are rising curves; nearly all actives have a fitted effect of over 50% in size
#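 OD600 was taken as the measure of yeast growth restored by compound in an NS1-expressing S. cerevisiae strain. Cells had been washed out of glucose medium and diluted 1:100 into galactose -URA medium, pH 6.0.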
# The depositor's hits bear a star; ? = inconclusive; . = no result given. Shown are actives, neighbours in structure and some others; about 10% of the full set was active somewhere. Unless noted, calls come from the whole dose curve; as a rule, active = well fitted inhibition curve with a large enough effect; inconclusive = small, poorly fitted or top-dose-only effect, or another doubt; inactive = no such curve, though single readings can be large or run the other way. Potency is the fitted concentration of half-maximal effect.
SMILES,SARS PLP yeast,Pf growth 48h,Pf growth 96h,NS1 function inh
O=C(c1ccccc1)c1cc(F)c(N2CCOCC2)cc1Cl,-17%,9%,9.3µM*,-55%
Cc1ccc2cc(CN(CC3CCCO3)C(=S)Nc3ccccc3)c(=O)[nH]c2c1C (stereo not drawn),-4%,10µM*,-5%,?
COc1cccc(S(=O)(=O)Nc2ccc(C(=O)Nc3ccncc3)cc2)c1,6%,-24%,8.3µM*,13%
O=C(Cc1nc2ccccc2[nH]1)c1ccc([N+](=O)[O-])cc1,0%,1.9µM*,2.9µM*,7%
O=S1(=O)CCOC[C@H](c2ccccc2)N1Cc1cccc(Cl)c1,-12%,16%,38%,-32%
O=c1nccc(N/N=C/c2ccccc2O)[nH]1,1%,9.3µM*,0.83µM*,3%
Fc1ccc(CN2C3=NCCN3c3ccccc32)cc1,3%,-9%,-12%,3%
Cc1noc(/C=C/N(C)C)c1S(=O)(=O)N1CCCC(C(=O)N2CCCCC2)C1 (stereo not drawn),8%,9.3µM*,-5%,28%
Cc1ccc(Nc2nc(N/N=C\c3ccc4c(c3)OCO4)nc(N3CCOCC3)n2)cc1,-7%,10µM*,?,.
CCCNC(=O)c1ccc2c(=O)c(O)c(-c3cccc(Br)c3)[nH]c2c1,?,?,?,-3%
Cc1nnc(SCCn2c(N3CCN(Cc4ccccc4)CC3)nc3c2c(=O)[nH]c(=O)n3C)s1,0%,?,7.4µM*,-5%
COc1cccc(CN2CCN(Cc3ccc(OC)c(OC)c3)CC2CCO)c1 (stereo not drawn),0%,-5%,9.3µM*,0%
COc1ccccc1CN1C[C@@H]2C[C@@H](C3=Cc4cc(Cl)ccc4OC3)N3CCC[C@@]23C1=O,0%,?,13µM*,16%
COCCCn1c(SCc2cccc(C(F)(F)F)c2)nc2cc(OC)c(OC)cc2c1=N,-30%,?,?,-23%
O=[N+]([O-])c1cc2c(cc1/C=N/Nc1nc(Nc3ccccc3)nc(N3CCCCC3)n1)OCO2,1%,4.7µM*,2.9µM*,?
Cc1ccc(N2C(=O)C3CCCN3C2=S)cc1C (stereo not drawn),1%,-23%,-28%,-3%
O=C(CNC(=O)C12CC3CC(CC(C3)C1)C2)N1CCN(S(=O)(=O)c2cccs2)CC1,20%,?,?,1%
O=S(=O)(c1ccccc1)c1nc(-c2ccco2)oc1NCc1ccccc1,7%,.,8.3µM*,3%
CCN(CC)S(=O)(=O)c1ccc(OCC(=O)NCc2ccco2)cc1,0%,3%,-13%,3%
Cc1ccc(CNC(=O)CCNC(=O)c2ccco2)cc1,8%,34%,66%,12%
COc1ccc(CN2CCC(C(=O)Nc3ccc(Oc4cccnc4)cc3)CC2)cc1,4%,12µM*,-10%,-10%
CC(SC#N)C(=O)C12CC3CC(CC(C3)C1)C2 (stereo not drawn),-11%,13µM*,30%,.
Cc1nc2c(C)cccc2c(SC(=N)N)c1CC=C(Cl)Cl,0%,-1%,-1%,-2%
CCN(c1ccccc1)S(=O)(=O)c1ccc2c(c1)CC(C)N2C(=O)C1CC1 (stereo not drawn),17%,?,4.1µM*,-32%
CC1CN(C(=O)c2ccc3c(c2)OCO3)CC(C)O1 (stereo not drawn),1%,.,-16%,-49%
SMILES,SARS PLP yeast,Pf growth 48h,Pf growth 96h,NS1 function inh
S=C(NCc1ccncc1)Nc1ccc(Cl)cc1Cl,0%,-35%,23%,1%
CCn1cc(C(=O)O)c(=O)c2cc(F)c(N3CCN(C(=S)Nc4ccc(OC)cc4)CC3)cc21,-3%,?,?,-4%
C=CCn1c(C)cc(C(=O)CSc2nnc(NC(C)C)s2)c1C,-18%,?,4.7µM*,5%
Cc1cc(C)nc(NC(=NCCc2c[nH]c3ccccc23)NC(=O)Nc2ccc(Cl)cc2)n1,-9%,2.9µM*,0.59µM*,-7%
Cc1ccc(N2CCCn3c2nc2c3c(=O)n(CC(=O)OCc3ccccc3)c(=O)n2C)cc1C,2%,12µM*,5.2µM*,?
Cc1ccc(CN2CCN(Cc3nc4ccccc4nc3C)CC2CCO)cc1 (stereo not drawn),1%,?,?,0%
c1ccc2c[n+](CCCC[n+]3ccc4ccccc4c3)ccc2c1,.,.,.,0%
CCCCNC(=S)N(C)/N=C/c1ccc(OCC(=O)Nc2c(C)cc(C)cc2C)c(OC)c1,-2%,?,?,10%
CC(C)CCN(C(=O)Cc1ccc(Cl)c(Cl)c1)c1c(N)n(Cc2ccccc2)c(=O)[nH]c1=O,-5%,-16%,?,.
Cn1c(=O)c2c(nc(NCCc3ccccc3)n2Cc2ccc(F)cc2)n(C)c1=O,-10%,12µM*,?,-101%
COC(=O)[C@@]1(Cc2ccc(OC)cc2)[C@H]2c3cc(C(=O)N4CCCC4)n(Cc4ccc(OC)c(OC)c4)c3C[C@H]2CN1C(=O)c1ccccc1,8%,?,1.5µM*,14%
O=C(c1ccc(Cl)cc1)N1CCC(C(=O)N2CCCc3ccccc32)CC1,-6%,-21%,?,4%
O=C(Nc1ccc(S(=O)(=O)N2CCCCC2)cc1)C1CC(=O)N(Cc2ccccc2)C1 (stereo not drawn),2%,13µM*,?,.
COc1ccc(C(=O)NC2CCCCCC2)cc1S(=O)(=O)N1CCCC1,-5%,-24%,?,.
O=S1(=O)c2cccc3cccc(c23)N1CCBr,-16%,-13%,-24%,-7%
CSc1ccccc1C(=O)N1CCC(n2nccc2NC(=O)C(C)(C)C)CC1,-4%,?,8%,14%
Cc1ccc(CNC(=O)COC(=O)c2ccc(S(=O)(=O)N3CCCCCC3)cc2)cc1,1%,-8%,5%,.
c1cncc(C(c2nnnn2C2CCCCC2)N2CCCCC2)c1 (stereo not drawn),0%,15µM*,-4%,-1%
Cc1ccc(O)c(Cn2nnc3ccccc32)c1,-7%,10µM*,?,.
Cc1nc2ccc(NC(=O)c3cccc(S(=O)(=O)N4CC(C)OC(C)C4)c3)cc2s1 (stereo not drawn),1%,.,8.3µM*,3%
O=C(C1=C[C@H](C2CC2)C[C@H](OCCCCO)O1)N1CCOCC1,-1%,-14%,5%,1%
CC(=O)O[C@H]1C[C@@]2(C)[C@H](C[C@@H](O)[C@H]3[C@@]4(C)CC[C@@H](O)[C@@H](C)[C@H]4CC[C@@]32C)C1=C(CCC=C(C)C)C(=O)O,.,-6%,?,.
COc1ccc(NS(=O)(=O)c2cc(NC(=O)c3cc(=O)c4ccccc4o3)ccc2OC)cc1,-1%,8.3µM*,?,.
Cc1cccc(NC(=O)C2C3C=CC(O3)C2C(=O)O)c1C (stereo not drawn),-26%,-4%,?,-18%
CCOC(=O)C1CCCCN1Cc1ccc(C(F)(F)F)cc1 (stereo not drawn),9%,.,9.3µM*,-10%
CN1CCN(CC(=O)Nc2cccc3ccccc23)CC1,.,.,.,1%
CCn1nc(C(=O)Nc2ccc(Cl)c(S(=O)(=O)N3CCOCC3)c2)c2ccccc2c1=O,0%,10µM*,?,.

# Source: PubChem BioAssay (National Center for Advancing Translational Sciences (NCATS))
